Data on 62 compounds can be found in PubChem BioAssay AID1456 (Vanderbilt High Throughput Screening Facility, 2008).

Out of some 190,000 compounds screened, about 4,100 (2.2%) were called active. The sample holds actives, similar compounds and a random draw of the others, so the mix is not that of the screen.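 Rule for the calls: active = thallium flux slope and its plate-corrected score both differing from the plate sample mean at a set confidence after two filtering rounds, in either direction; inactive = the rest.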

The target in this test is Solute carrier family 12 member 5 (Homo sapiens) (UniProt Q9H2X9). The test can be described thus: KCC2 cotransporter modulators, thallium flux, primary screen, cell-based, HEK293 KCC2, FluoZin-2 fluorescence, MLSMR (AID 1456).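 Note: slope of fluorescence scaled to starting intensity during 10 to 20 s after thallium.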 As to conditions: KCC2 cells, thallium flux FluoZin-2 fluorescence; at 10 µM.
Chain of Solute carrier family 12 member 5 (Homo sapiens) (Q9H2X9 whole entry, looked up): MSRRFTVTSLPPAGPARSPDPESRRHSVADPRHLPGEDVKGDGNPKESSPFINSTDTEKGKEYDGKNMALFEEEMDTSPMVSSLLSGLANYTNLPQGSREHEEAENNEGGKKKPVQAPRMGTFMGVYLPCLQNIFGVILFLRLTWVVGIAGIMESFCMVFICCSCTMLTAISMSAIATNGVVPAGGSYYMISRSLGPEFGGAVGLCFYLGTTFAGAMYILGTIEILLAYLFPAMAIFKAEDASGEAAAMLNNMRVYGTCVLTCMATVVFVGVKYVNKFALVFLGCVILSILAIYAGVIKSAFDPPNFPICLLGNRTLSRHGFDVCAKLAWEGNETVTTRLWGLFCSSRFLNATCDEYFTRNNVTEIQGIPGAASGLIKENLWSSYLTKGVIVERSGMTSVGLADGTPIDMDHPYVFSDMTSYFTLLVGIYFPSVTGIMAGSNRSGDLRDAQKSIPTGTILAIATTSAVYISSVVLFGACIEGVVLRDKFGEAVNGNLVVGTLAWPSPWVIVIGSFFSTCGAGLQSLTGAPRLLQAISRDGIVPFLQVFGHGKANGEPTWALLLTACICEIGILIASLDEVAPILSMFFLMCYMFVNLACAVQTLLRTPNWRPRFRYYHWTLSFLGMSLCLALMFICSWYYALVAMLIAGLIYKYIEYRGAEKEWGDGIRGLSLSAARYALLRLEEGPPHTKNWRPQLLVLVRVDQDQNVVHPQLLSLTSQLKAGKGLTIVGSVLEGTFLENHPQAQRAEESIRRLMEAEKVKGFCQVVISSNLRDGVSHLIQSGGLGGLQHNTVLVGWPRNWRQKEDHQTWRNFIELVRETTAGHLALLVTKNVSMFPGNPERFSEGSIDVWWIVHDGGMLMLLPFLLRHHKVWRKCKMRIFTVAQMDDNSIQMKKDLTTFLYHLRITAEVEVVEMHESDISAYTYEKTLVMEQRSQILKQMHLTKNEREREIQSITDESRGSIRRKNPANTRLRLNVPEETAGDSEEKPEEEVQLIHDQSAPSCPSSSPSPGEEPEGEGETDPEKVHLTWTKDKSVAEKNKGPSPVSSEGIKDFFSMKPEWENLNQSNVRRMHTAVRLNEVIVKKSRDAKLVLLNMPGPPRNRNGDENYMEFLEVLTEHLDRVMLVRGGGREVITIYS
Turning to `Cc1ccc(/C=N/NC(=S)NC2CCCCC2)o1`, the B-score of Tl+ flux slope (higher = more flux/activation; lower = inhibition) was 13.3 (active).

Turning to `O=C(NC(CC(=O)N1CCN(c2ccccc2)CC1)c1ccccc1)c1ccccc1Cl` (configuration not stated), the B-score of Tl+ flux slope (higher = more flux/activation; lower = inhibition) was -2.77 (active).

For the compound `Cn1cnc(S(=O)(=O)Nc2ccc3c(c2)OCCO3)c1`, the B-score of Tl+ flux slope (higher = more flux/activation; lower = inhibition) is 1.1 (inactive).

On to `COc1cc2c(cc1/C=C1/NC(=O)N(c3ccccc3)C1=O)OCO2`, for which the B-score of Tl+ flux slope (higher = more flux/activation; lower = inhibition) is 0.747 (inactive).

For `Cc1cccc(OCc2ccc(C(=O)Nc3ccc(F)cc3)cc2)c1`, the B-score of Tl+ flux slope (higher = more flux/activation; lower = inhibition) was 0.491 (inactive).

As for `COc1ccc(N=Nc2ccc(O)c(P(=O)(c3ccccc3)c3ccccc3)c2)cc1`, the B-score of Tl+ flux slope (higher = more flux/activation; lower = inhibition) is -0.282 (inactive).

For `COc1ccc(C(=O)NNc2cc(C)nc(NNC(=O)c3ccc(OC)cc3)n2)cc1`, the B-score of Tl+ flux slope (higher = more flux/activation; lower = inhibition) was -0.94 (inactive).

Take `CC1CCCCN1S(=O)(=O)c1ccc(S(=O)(=O)N(CC(=O)Nc2ccccc2)Cc2cccs2)cc1` (configuration not stated): the B-score of Tl+ flux slope (higher = more flux/activation; lower = inhibition) was 0.0298 (inactive).

As for `O=[N+]([O-])c1ccc(N=Cc2c(O)ccc3ccccc23)cc1`, the B-score of Tl+ flux slope (higher = more flux/activation; lower = inhibition) is -0.766 (inactive).

For `COc1ccc(NC(=O)c2ccccc2[N+](=O)[O-])cc1OC`, the B-score of Tl+ flux slope (higher = more flux/activation; lower = inhibition) is 4.22 (active).

On to `NNC(=O)c1ccc(COCC(F)(F)C(F)F)cc1`, for which the B-score of Tl+ flux slope (higher = more flux/activation; lower = inhibition) is 0.0302 (inactive).

For `O=C(COc1ccccc1)NCc1ccc2c(c1)OCO2`, the B-score of Tl+ flux slope (higher = more flux/activation; lower = inhibition) was -0.24 (inactive).

As for `CC(=O)c1sc(NC(=O)CCCOc2ccccc2C)nc1C`, the B-score of Tl+ flux slope (higher = more flux/activation; lower = inhibition) is 0.355 (inactive).

Regarding `CC1=C(C(N)=O)C(c2ccc3c(c2)OCO3)n2nc(-c3cccc(C)c3)nc2N1` (configuration not stated), the B-score of Tl+ flux slope (higher = more flux/activation; lower = inhibition) is -0.546 (inactive).

With `O=C(CN1CCN(Cc2ccccc2)CC1)NC(c1ccccc1)c1ccccc1`, the B-score of Tl+ flux slope (higher = more flux/activation; lower = inhibition) is -2.1 (inactive).

For the compound `Cc1ccccc1-c1nc(CS(=O)(=O)CC(=O)N2CCc3ccccc3C2)c(C)o1`, the B-score of Tl+ flux slope (higher = more flux/activation; lower = inhibition) is -3.98 (active).

With `O=C(Nc1nnc(Cc2ccc(Cl)cc2)s1)c1ccncc1`, the B-score of Tl+ flux slope (higher = more flux/activation; lower = inhibition) was -2.1 (inactive).

As to `O=C(C1=C(O)C(=O)N(CCOCCO)C1c1ccccn1)c1cccs1` (configuration not stated), the B-score of Tl+ flux slope (higher = more flux/activation; lower = inhibition) was 0.0733 (inactive).

`COC(=O)c1ccc(COc2cc([N+](=O)[O-])cc3cccnc23)cc1`: the B-score of Tl+ flux slope (higher = more flux/activation; lower = inhibition) was 0.95 (inactive).

In the case of `COc1ccc(N2CCC(CNC(=S)Nc3c(C)cccc3C)C2)cc1` (configuration not stated), the B-score of Tl+ flux slope (higher = more flux/activation; lower = inhibition) was -0.00939 (inactive).

Turning to `S=c1ccc2ccccc2[nH]1`, the B-score of Tl+ flux slope (higher = more flux/activation; lower = inhibition) was 29.1 (active).

As to `N#Cc1c2c(c(-c3ccccc3)[nH]c1=O)CCCC2`, the B-score of Tl+ flux slope (higher = more flux/activation; lower = inhibition) was -0.0377 (inactive).

On to `Cn1cccc1C(C#N)c1ccccc1C#N` (configuration not stated), for which the B-score of Tl+ flux slope (higher = more flux/activation; lower = inhibition) is 1.43 (inactive).

Take `Cc1cccc(C)c1NC1=NC(=S)N(c2ccc(N(C)C)cc2)C1(C)C`: the B-score of Tl+ flux slope (higher = more flux/activation; lower = inhibition) was 4.28 (active).

In the case of `O=C(Nc1cccc(C(F)(F)F)c1)c1ccc(N2CCNCC2)c([N+](=O)[O-])c1`, the B-score of Tl+ flux slope (higher = more flux/activation; lower = inhibition) is 1.31 (inactive).

Regarding `CCOC(=O)c1c(NC(=S)NC)sc2c1CCCC2`, the B-score of Tl+ flux slope (higher = more flux/activation; lower = inhibition) was 118 (active).

In the case of `Cc1nnc(C)c2c(C)n(N)c(C)c12`, the B-score of Tl+ flux slope (higher = more flux/activation; lower = inhibition) is 0.198 (inactive).

`C/C(=N\NC(=S)NC1CCCCC1)c1ccc(C)o1`: the B-score of Tl+ flux slope (higher = more flux/activation; lower = inhibition) is 13.6 (active).

With `CN(C)c1ccc(/C=C2\NC(=S)N(Cc3ccccc3)C2=O)cc1`, the B-score of Tl+ flux slope (higher = more flux/activation; lower = inhibition) was 2.56 (inactive).

`O=S(=O)(NCCc1csc(-c2ccccc2)n1)c1cccnc1`: the B-score of Tl+ flux slope (higher = more flux/activation; lower = inhibition) was -0.711 (inactive).

As for `O=C(CSc1ccc(-c2ccco2)nn1)NCc1ccc2c(c1)OCO2`, the B-score of Tl+ flux slope (higher = more flux/activation; lower = inhibition) was -0.85 (inactive).

As for `C/C=C/C(=O)Nc1ccc(N2CCN(c3ccc(C(F)(F)F)cn3)CC2)nc1`, the B-score of Tl+ flux slope (higher = more flux/activation; lower = inhibition) is -0.115 (inactive).

On to `CCc1nc(NCCO)c(C#N)c2c1CCCC2`, for which the B-score of Tl+ flux slope (higher = more flux/activation; lower = inhibition) was -0.68 (inactive).

For the compound `Cc1ccc(SCc2c(C(=O)N/N=C/C3CC=CCC3)nnn2-c2nonc2N)cc1` (configuration not stated), the B-score of Tl+ flux slope (higher = more flux/activation; lower = inhibition) is -0.374 (inactive).

For the compound `O=C(Nc1ccccc1)/C(=C/c1ccc([N+](=O)[O-])cc1)NC(=O)c1ccccc1`, the B-score of Tl+ flux slope (higher = more flux/activation; lower = inhibition) was 0.951 (inactive).

As to `Cc1cc2c(=O)n(C)c(SCC(=O)c3cc4ccccc4o3)nc2s1`, the B-score of Tl+ flux slope (higher = more flux/activation; lower = inhibition) is 0.288 (inactive).

Turning to `O=C(CSCc1ccccc1)N1CCc2ccccc21`, the B-score of Tl+ flux slope (higher = more flux/activation; lower = inhibition) was -2.43 (active).

`O=C(CCl)Nc1cccc(CP(=O)(c2ccccc2)c2ccccc2)c1`: the B-score of Tl+ flux slope (higher = more flux/activation; lower = inhibition) was -0.0445 (inactive).

In the case of `Cc1ccc(C(=O)Nc2nc(N)n(-c3ccccc3)n2)cc1`, the B-score of Tl+ flux slope (higher = more flux/activation; lower = inhibition) was 0.00295 (inactive).

As to `O=C(Nc1ccc(Cl)cc1)Nc1ccc(C(=O)N2CCOCC2)cc1`, the B-score of Tl+ flux slope (higher = more flux/activation; lower = inhibition) was 0.868 (inactive).

For `Cc1noc(C)c1C(=O)OCC(=O)N1CCN(S(=O)(=O)c2ccc3ccccc3c2)CC1`, the B-score of Tl+ flux slope (higher = more flux/activation; lower = inhibition) was -0.121 (inactive).

As for `COc1ccc(C2/C=C\CN(S(=O)(=O)c3cccs3)CC(=O)N2Cc2ccc(F)cc2)cc1` (configuration not stated), the B-score of Tl+ flux slope (higher = more flux/activation; lower = inhibition) was -3.16 (active).

With `Cc1occc1C(=O)NNC(=S)NCC(C)C`, the B-score of Tl+ flux slope (higher = more flux/activation; lower = inhibition) was -0.168 (inactive).

For `O=C(CCc1ccccc1)NNC(=O)c1ccc(Br)cc1`, the B-score of Tl+ flux slope (higher = more flux/activation; lower = inhibition) was -1.74 (inactive).

As for `CCOc1ccc(NC(=O)CN(C)CC(=O)Nc2cccc(Cl)c2C)cc1OCC`, the B-score of Tl+ flux slope (higher = more flux/activation; lower = inhibition) is -5.58 (active).

Regarding `CCOC(=O)c1ccc(NC(=O)CSc2ncccn2)cc1`, the B-score of Tl+ flux slope (higher = more flux/activation; lower = inhibition) is 1.85 (inactive).

Take `O=C(Nc1ccn(Cc2ccccc2)n1)c1n[nH]c([N+](=O)[O-])c1Cl`: the B-score of Tl+ flux slope (higher = more flux/activation; lower = inhibition) was -5.21 (inactive).

For `N#Cc1c(-c2ccc(Cl)cc2)c2c([nH]c1=S)CCCC2`, the B-score of Tl+ flux slope (higher = more flux/activation; lower = inhibition) is 13.8 (active).

With `C/C(Cc1ccccc1)=N\NC(=O)CNC(=O)c1ccccc1Cl`, the B-score of Tl+ flux slope (higher = more flux/activation; lower = inhibition) is -0.103 (inactive).

Turning to `Cc1c(NC(=O)c2cccnc2)c(=O)n(-c2ccccc2)n1C`, the B-score of Tl+ flux slope (higher = more flux/activation; lower = inhibition) was 0.0888 (inactive).

Turning to `CSc1ccc(CCNC(=O)C2CCN(c3nnc(-n4cccc4)s3)CC2)cc1`, the B-score of Tl+ flux slope (higher = more flux/activation; lower = inhibition) is 0.348 (inactive).

Turning to `CC(=O)c1sc(NC(=O)c2cccc3ccccc23)nc1C`, the B-score of Tl+ flux slope (higher = more flux/activation; lower = inhibition) is 3.04 (inactive).

As for `COc1ccccc1OCc1nc2ccccc2s1`, the B-score of Tl+ flux slope (higher = more flux/activation; lower = inhibition) is -1.36 (inactive).

As for `CC(OC(=O)c1ccccc1N1C(=O)C2C3CCC(C3)C2C1=O)C(=O)c1ccccc1` (configuration not stated), the B-score of Tl+ flux slope (higher = more flux/activation; lower = inhibition) is 0.138 (inactive).

As for `O=C(Nc1ccccc1)c1ccc2c(c1)OCO2`, the B-score of Tl+ flux slope (higher = more flux/activation; lower = inhibition) is 1.15 (inactive).

Take `CCOc1ccc(NC(=O)CN(C)CC(=O)NC(C)c2ccccc2)cc1OCC` (configuration not stated): the B-score of Tl+ flux slope (higher = more flux/activation; lower = inhibition) is -0.692 (inactive).

For the compound `CCOc1ccc(C2NC(=S)NC3=C2CCc2ccccc23)cc1` (configuration not stated), the B-score of Tl+ flux slope (higher = more flux/activation; lower = inhibition) is 0.359 (inactive).

Regarding `COc1cccc(CNC(=O)Cc2csc(Nc3nc(=S)[nH]c4ccccc34)n2)c1`, the B-score of Tl+ flux slope (higher = more flux/activation; lower = inhibition) was 16.7 (active).

Regarding `O=C(Cn1cnc2cc([N+](=O)[O-])ccc2c1=O)NC(=O)NCc1ccccc1`, the B-score of Tl+ flux slope (higher = more flux/activation; lower = inhibition) was -0.182 (inactive).

For `OC(c1ccccc1)C(CN1CCOCC1)c1ccccc1` (configuration not stated), the B-score of Tl+ flux slope (higher = more flux/activation; lower = inhibition) was 0.0146 (inactive).

Consider `CC(C)(C)OC(=O)NCCCCCC(=O)N/N=C/c1coc2ccccc2c1=O`, for which the B-score of Tl+ flux slope (higher = more flux/activation; lower = inhibition) was -2.19 (inactive).

As for `CN(c1ccccn1)c1ncnc2[nH]ncc12`, the B-score of Tl+ flux slope (higher = more flux/activation; lower = inhibition) is 0.0938 (inactive).
